FLuc modulator – counter-screen for miR-21 project: firefly luciferase inhibitors or activators | P08659 | purified FLuc, Km substrates, luminescence inhibition | Potency, µM (series often up to 57.5 µM), for the others: at the highest dose activity change, negative = inhibition, actives largely listed as inhibitors | 360,000 compounds, 6.9% hits;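 further: plate controls were vehicle for no effect and reference inhibitor for full effect; nearly all actives have a fitted effect of over 55% in size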
Target sequence (P08659 whole entry, looked up): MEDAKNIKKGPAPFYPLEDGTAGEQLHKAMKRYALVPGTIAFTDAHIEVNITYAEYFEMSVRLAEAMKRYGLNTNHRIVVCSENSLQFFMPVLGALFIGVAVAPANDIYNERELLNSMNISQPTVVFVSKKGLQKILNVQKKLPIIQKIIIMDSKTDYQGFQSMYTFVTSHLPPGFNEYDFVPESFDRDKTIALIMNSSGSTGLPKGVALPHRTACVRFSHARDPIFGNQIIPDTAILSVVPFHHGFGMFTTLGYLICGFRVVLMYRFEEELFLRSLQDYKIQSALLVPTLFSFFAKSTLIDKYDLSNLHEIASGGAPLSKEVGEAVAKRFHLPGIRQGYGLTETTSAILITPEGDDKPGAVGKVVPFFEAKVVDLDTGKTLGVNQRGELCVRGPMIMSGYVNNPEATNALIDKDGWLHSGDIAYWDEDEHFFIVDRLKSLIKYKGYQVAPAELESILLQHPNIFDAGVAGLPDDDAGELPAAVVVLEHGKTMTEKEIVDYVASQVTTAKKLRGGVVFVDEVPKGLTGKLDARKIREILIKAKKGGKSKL
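Purified P. pyralis luciferase (10nM final) with 10uM D-luciferin and 10uM ATP (Km levels) in 50mM Tris acetate pH 7.5, 10mM Mg acetate, 0.01% Tween-20, 0.05% BSA; qHTS 6-point titration, ~60 µM downward; luminescence read.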
SMN2 splice enh – enhancers of SMN2 splice variant expression. Potency, µM (highest dose often 46.1 µM), inactives show top-dose activity change, positive = activation, most hits filed as activators. 210,000 compounds, 2.8% hits. HEK293 SMN2-luciferase splicing reporter, luminescence, 30-36 h; further: % of control where 0% means no effect; nearly all actives have a fitted effect of over 55% in size
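HEK293 cells carry an SMN2 […]–luciferase reporter in which exon 7 inclusion puts luciferase in frame. Cells were plated 10-12 h before compound addition, then incubated 30-36 h at 37C. ONE-Glo luminescence was read; sodium butyrate at 4.5 mM final served as control.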
Rab9 prom act – activates the Rab9 promoter; AID 485297; Huh7 Rab9 promoter-luciferase reporter, luminescence, 24 h; 320,000 compounds, 2.8% hits; Potency, µM (doses to about 9.22 µM), for inactives: at the highest dose activation, negative = inhibition, usual class: activators; further: % of control where 0% means no effect; nearly all actives have a fitted effect of over 60% in size
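Cells were plated at 1500 per well in reduced-serum medium with 10% FBS and left 2 h. Compound in DMSO was then added for 24 h at 37 °C. Reporter signal was read by luminescence after 10 min with luciferase detection reagent.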
NPC1 promoter act – NPC1 promoter activation; 320,000 compounds, 2.4% hits; Potency, µM (doses to about 9.22 µM), without a hit: top-dose activation, hits mostly activators; Huh7 NPC1 promoter luciferase reporter, 24 h; AID 485313; further: % of control where 0% means no effect; nearly all actives have a fitted effect of over 60% in size
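Luminescence from an NPC1 promoter-driven luciferase reporter in stably transfected Huh7 cells was measured after 24 h compound treatment at 37 °C, followed by 10 min ambient incubation with luciferase detection reagent.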
ELG1 genotoxic – inducers of genotoxicity in HEK293T ELG1-luciferase cells. 330,000 compounds, 1.3% hits. Potency, µM (series often up to 46 µM), for the others: top-dose activity change, positive = activation, usual class: activators. HEK293T ELG1-luciferase reporter, luminescence, 16 h; further: % of control where 0% means no effect; nearly all actives have a fitted effect of over 60% in size
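After overnight (16 hr) compound treatment at 37 °C, ELG1-luciferase HEK293T cells were lysed with ONE-Glo; luminescence quantified 30 min later at room temperature.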
ELG1 repair inh – blocks ELG1-dependent DNA repair in HEK293T cells; HEK293T ELG1-luciferase reporter, luminescence, 16 h; DNA damage induced by 5-fluorouridine; AID 504467; 330,000 compounds, 2.3% hits; Potency, µM (series often up to 46.1 µM), inactives show at the highest dose activity change, negative = inhibition, most hits filed as inhibitors; further: on the % scale 0 is the no-effect control and ±100 the full control effect; nearly all actives have a fitted effect of over 55% in size
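Step one: seed 2,000 cells per well. Step two: pin-transfer compound or DMSO alongside 5-fluorouridine. Step three: incubate 16 hr, 37 °C, 5% CO2. Step four: add ONE-Glo, wait 30 min, read luminescence.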
An asterisk follows results filed as active; u = inconclusive; x = no result shown; [ ] = remark or other dose. The list is not random: actives were taken first. Their share in the collection is about 9.2%. The call rests on the fitted dose curve; in most records, active means well fitted curve in the direction sought with a large enough effect; inconclusive means small, poorly fitted or top-dose-only effect, or another doubt; inactive means no such curve, though single readings can be large; an effect the other way counts as inactive or inconclusive. Potency means the concentration at half of the fitted maximal effect.

SMILES	FLuc modulator	SMN2 splice enh	Rab9 prom act	NPC1 promoter act	ELG1 genotoxic	ELG1 repair inh
C/C(=C\C(=S)Nc1ccccc1)Nc1ccc2ccccc2c1	17µM*	-2%	14%	16%	26%	u
COc1cc(OC)c(OC)cc1/C=C1/Cc2ccccc2C1=O	5%	x	-4%[1.84 µM]	-9%	3%	8%
COc1cc(NC(=O)C(CC(C)C)NS(=O)(=O)c2ccc3c(c2)CCN3C(C)=O)cc(OC)c1 (stereo not given)	1%	9%	x	x	x	x
O=C(O)CSc1ncnc2sc(-c3ccccc3)cc12	13µM*	2%	13%	8%	-5%	1%
CCCn1nnc(NC(=O)c2ccc(OC)cc2)n1	21µM*	u	u	4µM*	18µM*	u
Cc1cccc(NC(=O)c2cnccn2)c1	-18%	x	17%	20%	u	15%
Cc1ccc(NC(=O)c2cc3ccccc3oc2=O)cc1S(=O)(=O)N(C)C	0.076µM*	x	-34%	-28%	10%	u
CCc1cc2c(=O)c(-c3nc4ccccc4n3C)c(COCC(=O)O)oc2cc1O	1%	11%	11%	2%	-2%	13%
O=C(CSc1nnc(-c2ccc3c(c2)OCCO3)o1)N1CCCC1	6.7µM*	u	2.5µM*	u	u	u
O=C(COc1ccccc1[N+](=O)[O-])Nc1ccc(Br)cc1	9.5µM*	x	3.2µM*	u	u	u
CCn1ccnc1CN(C)C(=O)CCc1nnc(CCCc2ccccc2)o1	-16%	x	12%	-4%	7%	16%
CCc1ccc(NC(=O)c2ccc(F)c(S(=O)(=O)N3CCC4(CC3)OCCO4)c2)cc1	-13%	x	x	x	x	x
CCOC(=O)CCCCCC(=O)Nc1ccc2c(c1)CC(=O)N([C@H](C)CO)C[C@H](C)[C@H](CN(C)S(=O)(=O)c1ccc(OC)cc1)O2	x	x	x	x	-2%	7%
O=C(CSc1ccc(Cl)cc1)Nc1cccc(-c2nc3ncccc3o2)c1	-16%	-19%	9%	0%	-8%	u
Cn1c2ccccc2c(=O)c2ccc(C#Cc3ccccn3)cc21	-17%	x	22%	16%	15%	u
N#CC(c1nc2ccccc2nc1N1CCCC1)S(=O)(=O)c1ccccc1 (stereo not given)	-1%	-7%	2%	2%	-8%	u
COc1ccc(/C=N/n2c(C)cc(C)c(C(N)=O)c2=O)cc1	3%	3%	-5%	-3%	-2%	6%
Cc1cccc(-c2noc(CCc3ccccc3)n2)c1	12µM*	24%	2.8µM*	u	u	u
c1ccc(Cn2nc(-c3ccccc3)nc2-c2ccccc2)cc1	21µM*	25%	18%	13%	u	u
CCOc1ccc(-c2cc(C(=O)N/N=C/c3cccnc3)c3ccccc3n2)cc1	0.38µM*	x	u	-9%	16%	u
COc1ccc(CC(=O)NCC(c2ccc(N(C)C)cc2)N2CCOCC2)cc1 (stereo not given)	-2%	x	x	x	x	x
FC(F)(F)c1cc(-c2ccco2)nc2ncnn12	-1%	-18%	1%	1%	2%	-6%
COc1ccc(NC(=O)c2ccc(OC(F)F)cc2)cc1Cl	2.7µM*	11µM*	2.5µM*	2µM*	u	u
Cn1nc(C(=O)Nc2nc3ccccc3[nH]2)ccc1=O	17µM*	13µM*	2.2µM*	u	18%	u
O=C(NNS(=O)(=O)c1ccccc1)c1csc(-c2cccnc2)n1	0%	x	-2%	-3%	-8%	12µM*
SMILES	FLuc modulator	SMN2 splice enh	Rab9 prom act	NPC1 promoter act	ELG1 genotoxic	ELG1 repair inh
Cc1cc(OCC(=O)Nc2cnn(CCCC(=O)O)c2)ccc1[N+](=O)[O-]	-7%	x	12%	-4%	0%	30%
NC(=O)CSc1nc2c(sc(=S)n2-c2ccccc2)c(=O)[nH]1	2%	x	-1%	-2%	-1%	-3%
CC(=O)Nc1nc2cc(C(N)=O)ccc2s1	-28%	x	0%	1%	5%	-5%
CCNc1nc(NCC)n2c(SC(C(=O)Nc3cc(C)ccc3OC)c3ccccc3)nnc2n1 (stereo not given)	3%	-11%	0%	-3%	-4%	23µM*
CCn1nc(NS(=O)(=O)c2ccc([N+](=O)[O-])cc2)c2cc3cc(C)ccc3nc21	11µM*	x	11%	-2%	5%	17%
Cc1ccccc1C(=O)NC1(C(F)(F)F)C(=O)Nc2c1c(=O)[nH]c(=O)n2-c1ccc(F)cc1 (stereo not given)	2%	-14%	x	x	x	x
Cc1cccc(C)c1OCc1cc(C(=O)N2CCCC2c2nonc2C)no1 (stereo not given)	-3%	x	7%	4%	-3%	u
CC(=O)Nc1ccc(SC[C@H](CC(C)C)N2CCN(CC(C)C)CCC2=O)cc1	-1%	x	-4%	-2%	1%	1%
O=C(c1ccc(F)cc1)c1cc2ccccc2o1	11µM*	x	22%	u	u	u
O=C(COc1ccc2c3c(c(=O)oc2c1)CCC3)Nc1ccccn1	0.27µM*	x	5µM*	0.4µM*	1.6µM*	u
COc1ccc(NC(=O)CCNS(=O)(=O)c2ccc3c(c2)CC(C)N3C(C)=O)cc1 (stereo not given)	-1%	x	-7%	-1%	-2%[9.26 µM]	-8%
Cc1ccccc1OCC(=O)Nc1ccc2c(c1)OCCO2	9.5µM*	x	2.8µM*	3.5µM*	u	u
CC1=C(C(=O)OC(C)C)C(c2ccccc2)NC(=S)N1C (stereo not given)	4%	-39%	-3%	-6%	4%	-4%
CC(C)CCNC(=O)C1CCN(C(=O)N2CCOc3ccc(Cl)cc32)CC1	-1%	x	x	x	x	x
O=C(CCl)N1CCN(S(=O)(=O)c2ccc3c(c2)OCCCO3)CC1	3%	x	-33%	-5%	6%	18µM*
O=C(N/N=C/c1cccs1)c1ccccn1	11µM*	25µM*	2.5µM*	3.5µM*	u	u
CCCC(=O)n1nc(-c2ccco2)nc1SCc1ccccc1	9.5µM*	u	17%	13%	8%	u
CC(=O)N1CC(C)Oc2ccc(S(=O)(=O)NC(CC(=O)O)c3ccccc3)cc21 (stereo not given)	0%	x	4%	-8%	0%[9.26 µM]	u
Cc1cccnc1NC(=O)Nc1cccs1	12µM*	13%	11%	14%	17%	u
O=[N+]([O-])c1ccc(S(=O)(=O)NCC(c2cccnc2)N2CCc3ccccc32)cc1 (stereo not given)	-1%	x	-4%	-2%	-2%	-9%
Cc1c(/C=C/C(=O)c2ccc(O)cc2)cnn1C	11µM*	u	u	u	21µM*	u
Cc1nc2ccc(S(=O)(=O)NCC(=O)N3CCC(C)CC3)cc2s1	9%	-16%	1%	2%	2%	-19%

Assay outcomes from PubChem BioAssay.
